In PubChem BioAssay:
For part of these data: Measured potencies and affinities stand elsewhere. The source made the active and inactive calls.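 The calls were made as follows, unless noted: active = fitted half-maximal concentration within 10 nM to 100 µM, steepness 0.5 to 2, significant signal drop, low assay interference; inactive = the rest.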

What was measured:
[1] = target: Cell division control protein 42 homolog (Homo sapiens) (UniProt P60953); assay: activated mutant Cdc42 GTP-binding inhibitors, dose response, biochemical, multiplex bead flow cytometry, Bodipy-FL-GTP (AID 1333;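 active = fitted half-maximal concentration within the tested dose range, moderate curve steepness, a statistically real signal drop, and little compound fluorescence or tag-binding interference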); conditions: bead-based flow cytometry; series mostly up to 100 µM
[2] = target: Cell division control protein 42 homolog (Homo sapiens) (UniProt P60953); assay: wildtype Cdc42 GTP-binding inhibitors, dose response, biochemical, multiplex bead flow cytometry, Bodipy-FL-GTP (AID 1334;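 active = fitted half-maximal concentration within the tested range, moderate curve steepness, significant signal drop, and little compound fluorescence or bead-linkage interference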); conditions: bead-based flow cytometry, Bodipy-FL-GTP binding to GST-Cdc42; at 100 µM (top of the series) unless noted
[3] = target: GTPase HRas (Homo sapiens) (UniProt P01112); assay: inhibitors of GTP binding to wildtype Ras, dose response, biochemical, multiplex bead flow cytometry (AID 1335); conditions: bead-based flow cytometry, Bodipy-GTP binding to GST-Ras; at 100 µM (top of the series) unless noted
[4] = tested on: Ras-related protein Rab-7a (dog), GTP binding; assay: Rab7 GTP binding inhibitors, potency, dose response, biochemical, wildtype, multiplex bead flow cytometry (AID 1336; call rule not given here); conditions: bead-based flow cytometry, fluorescent GTP binding to Rab7; series mostly up to 100 µM
[5] = target: Ras-related C3 botulinum toxin substrate 1 (Homo sapiens) (UniProt P63000); assay: wildtype Rac1 GTP binding inhibitors, dose response, biochemical, multiplex bead flow cytometry (AID 1340;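 active = dose curve with midpoint inside tested range, moderate steepness, plateau gap beyond fit error, low compound glow and bead-link interference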); conditions: GST-Rac1 beads, Bodipy-FL-GTP binding; at 100 µM (top of the series) unless noted
[6] = target: GTPase HRas (Homo sapiens) (UniProt P01112); assay: activated Ras mutant GTP binding inhibitors, dose response, biochemical, multiplex bead flow cytometry (AID 1341;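 active = dose-response curve with midpoint inside the tested range, moderate steepness, significant amplitude and little compound fluorescence or bead-attachment interference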;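 also: GST-tagged constitutively activated Ras mutant immobilized on beads and multiplexed with other GTPases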); conditions: bead-based flow cytometry, Bodipy-FL-GTP binding; series mostly up to 100 µM

Chain of Cell division control protein 42 homolog (Homo sapiens) (P60953 whole entry, looked up): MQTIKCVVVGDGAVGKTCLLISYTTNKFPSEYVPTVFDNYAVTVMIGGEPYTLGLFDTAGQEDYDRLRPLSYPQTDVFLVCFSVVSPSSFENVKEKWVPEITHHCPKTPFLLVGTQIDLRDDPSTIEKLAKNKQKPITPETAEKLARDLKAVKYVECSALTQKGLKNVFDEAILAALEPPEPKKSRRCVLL
Chain of GTPase HRas (Homo sapiens) (P01112 whole entry, looked up): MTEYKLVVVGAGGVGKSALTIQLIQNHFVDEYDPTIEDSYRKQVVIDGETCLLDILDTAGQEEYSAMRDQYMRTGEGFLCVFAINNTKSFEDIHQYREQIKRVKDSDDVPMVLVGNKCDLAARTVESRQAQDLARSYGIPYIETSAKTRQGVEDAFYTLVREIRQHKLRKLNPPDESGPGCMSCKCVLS

Structure (SMILES) | outcome [1] | fluorescence, percent of control (lower = inhibition) [2] [%] | GTP binding, percent of control [3] [%] | outcome [4] | GTP binding signal, raw median fluorescence (lower = inhibition) (MCF (arbitrary fluorescence units)) [5] | outcome [6]
COc1ccccc1OCCn1cc(C(=O)O)c2c(Cl)cccc21 | inactive | 48.6 | 191 | inactive | 52 | inactive
CC(C)NC(=O)C12CC3CC(C1)CC(n1cnc(Cl)n1)(C3)C2 | inactive | 41.5 | 89.6 | inactive | 319 | inactive
O=C(O)c1c(C(F)(F)F)ccnc1NCc1ccccc1 | inactive | 61.8 | 224 | inactive | 57.2 | inactive
COc1cc(/C=C(/C#N)c2nc3ccccc3[nH]2)ccc1OCc1ccc(C(=O)O)o1 | inactive | 21.9 | 59.6 | inactive | 116 | inactive
O=C(CN1CCN(CCOCCO)CC1)N1c2ccccc2Sc2ccc(Cl)cc21 | inactive | 37.7 | 82.2 | inactive | 266 | inactive
COc1ccc(OC)c(/C=N/NC(=O)c2ccc(Cn3cc([N+](=O)[O-])cn3)o2)c1 | inactive | 30.5 | 66.3 | inactive | 159 | inactive
O=C(O)C1C(C(=O)Nc2ccc(Cl)cc2)C2C=CC1C21CC1 (stereo unspecified) | inactive | 86.8 | 149 | inactive | 173 | inactive
O=C(O)c1ccc(CNCc2ccc(F)cc2)s1 | inactive | 61.1 | 84.5 | inactive | 34.7 | inactive
O=C(O)C1(NCc2ccc(F)cc2)CCCCC1 | inactive | 62.4 | 89.4 | inactive | 33.6 | inactive
CN(/N=C/c1cccnc1)C1=NS(=O)(=O)c2ccccc21 | inactive | 36.2 | 50.7 | inactive | 137 | inactive
CC(=O)Oc1cccc(C#CC(=O)c2ccc([N+](=O)[O-])cc2)c1 | inactive | 35.4 | 173 | inactive | 95.5 | inactive
O=S(=O)(CC(CN1CCOCC1)N1CCOCC1)c1ccccc1 (stereo unspecified) | inactive | 43.3 | 92.1 | inactive | 310 | inactive
O=C(Nc1c(F)cccc1F)c1cnc(N2CCN(c3ccccn3)CC2)c2ccccc12 | inactive | 97 | 199 | inactive | 217 | inactive
CC(C)c1cc(NCc2ccccn2)n2c(nc3ccccc32)c1C#N | inactive | 34.4 | 77.4 | inactive | 178 | inactive
O=C(CSc1ccccc1)Nc1ccc(C(=O)Nc2cccc(O)c2)cc1 | inactive | 33.6 | 77.9 | inactive | 193 | inactive
COc1cccc(OCc2c(C)cccc2C)c1C(=O)O | inactive | 56.5 | 209 | inactive | 52.5 | inactive
CC(C)(C)NC(=O)CSc1nccn1Cc1ccccc1 | inactive | 33.3 | 78.6 | inactive | 144 | inactive
COc1cc(N2CCCC2)c(OC)cc1/C=C(/C#N)c1cccc(Br)c1 | inactive | 103 | 110 | inactive | 228 | inactive
COc1cc2[nH]c(=S)nc(NCc3ccccn3)c2cc1OC | inactive | 31.9 | 71.7 | inactive | 176 | inactive

Structure (SMILES) | outcome [1] | fluorescence, percent of control (lower = inhibition) [2] [%] | GTP binding, percent of control [3] [%] | outcome [4] | GTP binding signal, raw median fluorescence (lower = inhibition) (MCF (arbitrary fluorescence units)) [5] | outcome [6]
Cc1ccc(N=Nc2c(N)[nH]n3c(=O)cc(C)nc23)cc1 | inactive | 48.4 | 61 | inactive | 0 | inactive
Cn1nnnc1Sc1ncnc2scc(-c3ccc(F)cc3)c12 | inactive | 52.2 | 64.5 | inactive | 210 | inactive
O=C(COC(=O)c1ccc2c(c1[N+](=O)[O-])C(=O)c1ccccc1C2=O)NC1CC1 | inactive | 29.3 | 72.9 | inactive | 178 | inactive
CCCCNc1nc(=S)[nH]c2cc(OC)c(OC)cc12 | inactive | 37.9 | 47.8 | inactive | 110 | inactive
O=C(N/N=C(\c1ccccc1)c1ccccn1)c1cccc([N+](=O)[O-])c1 | inactive | 31.4 | 68.7 | inactive | 143 | inactive
Cc1ccccc1Nc1cc(C(=O)O)c2ccccc2n1 | inactive | 62.2 | 86.6 | inactive | 32.7 | inactive
CCOC(=O)Cc1csc(NC(=O)CSc2nc(-c3ccccc3)c(C#N)c(=O)[nH]2)n1 | inactive | 29.4 | 76.1 | inactive | 218 | inactive
Cc1no[n+]([O-])c1COc1cccc(/C=C2\N=C(c3ccccc3)OC2=O)c1 | inactive | 46.6 | 60.8 | inactive | 184 | inactive
S=c1[nH]nc(-c2ccco2)n1-c1ccc(Cl)cc1 | inactive | 28.4 | 67.6 | inactive | 209 | inactive
CNC(=O)C(C)NS(=O)(=O)c1ccc(F)cc1 (stereo unspecified) | inactive | 50.9 | 66.5 | inactive | 236 | inactive
O=C(O)C1=C[C@H](c2ccc(Br)cc2)C[C@H](OCc2ccc(CO)cc2)O1 | inactive | 30.3 | 82.5 | inactive | 230 | inactive
C=CCN1C(=O)/C(=C/C=C2/N(CC)c3ccc(S(=O)(=O)N(C)C)cc3N2CC)SC1=S | inactive | 56.2 | 88.4 | inactive | 215 | inactive
Cc1nc(Nc2ccc(C(=O)O)cc2)nc(Nc2ccc(C(=O)O)cc2)c1[N+](=O)[O-] | inactive | 28.7 | 64.9 | inactive | 111 | inactive
CCN1C(=O)C(CC(=O)Nc2ccc(F)cc2)N(CCc2ccc(OC)cc2)C1=S (stereo unspecified) | inactive | 33.8 | 78.6 | inactive | 239 | inactive
c1ccc(-c2onc3c2CCCC3)cc1 | inactive | 97.3 | 144 | inactive | 192 | inactive
Cc1ccc(S(=O)(=O)N(C)C)cc1NC(=O)COC(=O)c1ccc(Cl)cc1 | inactive | 39.2 | 86 | inactive | 265 | inactive
COc1ccc(CNCc2sc(C(=O)O)cc2C)cc1OC | inactive | 59.2 | 78.1 | inactive | 32.2 | inactive
COc1ccc2nc(C)cc(SCC(=O)N/N=C/c3ccc(O)c(O)c3)c2c1 | inactive | 35 | 75.8 | inactive | 164 | inactive
COc1cccc(-n2nc3c(-n4ncc(C#N)c4N)nnc(C)c3c2C)c1 | inactive | 54.8 | 64.6 | inactive | 212 | inactive

Structure (SMILES) | outcome [1] | fluorescence, percent of control (lower = inhibition) [2] [%] | GTP binding, percent of control [3] [%] | outcome [4] | GTP binding signal, raw median fluorescence (lower = inhibition) (MCF (arbitrary fluorescence units)) [5] | outcome [6]
COc1cc(C(=S)NC2CCCCC2)ccc1O | inactive | 46.9 | 62.4 | inactive | 209 | inactive
Cn1c(SCC(=O)Nc2cc(C(C)(C)C)nn2-c2ccccc2)nc2ccccc21 | inactive | 46.2 | 64.7 | inactive | 0 | inactive
O=C(/C=C/c1ccc(N2CCC(c3ccccc3)=N2)cc1)c1ccccc1 | inactive | 344 | 394 | inactive | 651 | inactive
Cc1ccc(NC(=O)Nc2ccnc(-c3cccnc3)n2)cc1 | inactive | 36.6 | 73.3 | inactive | 162 | inactive
Cc1ccc(C)c(N(CC(N)=O)S(C)(=O)=O)c1 | inactive | 103 | 135 | inactive | 164 | inactive
CCOC(=O)c1cccnc1SCCc1ccccc1 | inactive | 125 | 155 | inactive | 95.5 | inactive
O=C(O)c1cc(N2N=C(C(F)(F)F)/C(=C/C=C/c3ccco3)C2=O)ccc1Cl | inactive | 22.4 | 69.8 | inactive | 174 | inactive
O=C(O)c1ccccc1NCc1ccc(Cl)cc1 | inactive | 79.2 | 95.6 | inactive | 50.2 | inactive
Oc1c(C=Nc2cccc3cccnc23)sc2ccccc12 | inactive | 93.4 | 177 | inactive | 199 | inactive
Cc1ccccc1CNCc1ccc(C(=O)O)s1 | inactive | 61.7 | 87 | inactive | 32.5 | inactive
Cc1nc2c(ccc3nc(NC(=O)c4ccc(S(=O)(=O)N(C)C)cc4)sc32)s1 | inactive | 79.8 | 151 | inactive | 159 | inactive
COc1cccc(N2CCN(C(=O)c3cccn4c(=O)c5c(C)c(C)sc5nc34)CC2)c1 | inactive | 32.1 | 72.9 | inactive | 163 | inactive
COC(=O)c1cccnc1SCc1ccccc1 | inactive | 46 | 61.1 | inactive | 184 | inactive
S=c1[nH]nc(-c2ccco2)n1-c1ccccc1Cl | inactive | 26.1 | 60.5 | inactive | 231 | inactive
CCN(CC)S(=O)(=O)c1ccc2c(c1)c(=O)c(C(=O)N1CCc3ccccc3C1)cn2C | inactive | 96.7 | 172 | inactive | 225 | inactive
COc1ccccc1C(=O)N=Nc1c(O)[nH]c2ccc([N+](=O)[O-])cc12 | inactive | 23.9 | 51.1 | inactive | 115 | inactive
O=c1[nH]cnc2c1C(c1ccccc1[N+](=O)[O-])c1c(nc[nH]c1=O)O2 | inactive | 38.6 | 50 | inactive | 113 | inactive
CCOC(=O)c1cc2c(N)c(C(=O)c3ccc(Br)cc3)sc2[nH]c1=O | inactive | 29 | 69.1 | inactive | 145 | inactive
